The values that follow come from PubChem BioAssay (Tox21).

Records with an inconclusive call do not appear. Calls of active or inactive are those of the source. Unless noted, calls follow the shape of the full dose curve.

Assay [1] can be described thus: qHTS assay to identify small molecule antagonists of the sonic hedgehog signaling (Shh) pathway (AID 1259369). Also: nearly all actives have a fitted effect of over 45% in size. Summed up:
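Gli1 transcriptional reporter (firefly Luc) in NIH/3T3 background, conditioned-medium activated. 24hr exposure, luminescence endpoint.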
Background: qHTS replaces the single test concentration by a dilution series.

Assay [2] is described as follows: qHTS assay to identify small molecule agonists of the androgen receptor (AR) signaling pathway in the presence of an antagonist - cell viability counter screen (AID 1259379; active = well fitted curve in the direction sought with a large enough effect in the repeat runs; an effect the other way counts as inactive or inconclusive;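 also: MDA-kb2 human breast cancer cells carrying an MMTV luciferase reporter; series mostly up to about 92 µM; nearly all actives have a fitted effect of over 25% in size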). Put shortly: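 Counter screen for cell viability run in parallel with the AR agonist-mode luciferase assay. MDA-kb2 cells were co-treated with nilutamide (3.0uM final) and compounds, then incubated 16 hr at 37C, and CellTiter-Fluor fluorescence was measured.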

Assay [3] can be described thus: qHTS assay to identify small molecule antagonists of the estrogen receptor beta (ER-beta) signaling pathway - cell viability counter screen (AID 1259382; active = well fitted curve in the direction sought with a large enough effect in the repeat runs; an effect the other way counts as inactive or inconclusive;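 also: HEK293T cells carrying ER-beta-UAS-bla reporter stimulated with estradiol; series mostly up to about 92 µM; nearly all actives have a fitted effect of over 55% in size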). Summed up: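 HEK293T ER-beta-UAS-bla, 2% charcoal-stripped FBS; compounds + 1nM E2 16 hr 37C; CellTiter-Glo luminescence, 30 min RT.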
Assay [4] concerns the target Estrogen receptor (Homo sapiens) (UniProt P03372). Briefly: qHTS assay to identify small molecule agonists of the estrogen receptor alpha (ER-alpha) signaling pathway in the presence of an antagonist (AID 1259383). Also: top concentration of the series differs between compounds; nearly all actives have a fitted effect of over 15% in size. Put shortly: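 ER-alpha agonism measured under antagonist challenge: 10.0nM ICI-182,780 (final) plus compound, 15 concentrations, 22hr, VM7Luc4E2 ERE-luciferase cells. Read by luminescence.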

The nature of assay [5]: qHTS assay to identify small molecule agonists or antagonists of the thyroid stimulating hormone receptor (TSHR) signaling pathway - wild type cell line counter screen (AID 1259384). Put shortly:
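Counter screen in untransfected Hek293: compounds (15-point titration, triplicate) plus phosphodiesterase inhibitor Ro20-1724 added after 18 h plating; 30 min RT. Intracellular cAMP via competitive d2/cryptate immunoassay, 1 h incubation.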

For assay [6], the target named is Thyrotropin receptor (Homo sapiens) (UniProt P16473). The assay can be described thus: qHTS assay to identify small molecule antagonists of the thyroid stimulating hormone receptor (TSHR) signaling pathway (AID 1259385). Also: nearly all actives have a fitted effect of over 20% in size. Summed up: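 Antagonist mode: compound-treated TSHR-expressing HEK293 cells were stimulated with 1.5 ng/mL TSH (final) in presence of Ro20-1724 for 30 min at RT. HTRF cAMP detection after 1 h; each compound tested at 15 concentrations, triplicate.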
Sequence of Thyrotropin receptor (Homo sapiens) (P16473 whole entry, looked up): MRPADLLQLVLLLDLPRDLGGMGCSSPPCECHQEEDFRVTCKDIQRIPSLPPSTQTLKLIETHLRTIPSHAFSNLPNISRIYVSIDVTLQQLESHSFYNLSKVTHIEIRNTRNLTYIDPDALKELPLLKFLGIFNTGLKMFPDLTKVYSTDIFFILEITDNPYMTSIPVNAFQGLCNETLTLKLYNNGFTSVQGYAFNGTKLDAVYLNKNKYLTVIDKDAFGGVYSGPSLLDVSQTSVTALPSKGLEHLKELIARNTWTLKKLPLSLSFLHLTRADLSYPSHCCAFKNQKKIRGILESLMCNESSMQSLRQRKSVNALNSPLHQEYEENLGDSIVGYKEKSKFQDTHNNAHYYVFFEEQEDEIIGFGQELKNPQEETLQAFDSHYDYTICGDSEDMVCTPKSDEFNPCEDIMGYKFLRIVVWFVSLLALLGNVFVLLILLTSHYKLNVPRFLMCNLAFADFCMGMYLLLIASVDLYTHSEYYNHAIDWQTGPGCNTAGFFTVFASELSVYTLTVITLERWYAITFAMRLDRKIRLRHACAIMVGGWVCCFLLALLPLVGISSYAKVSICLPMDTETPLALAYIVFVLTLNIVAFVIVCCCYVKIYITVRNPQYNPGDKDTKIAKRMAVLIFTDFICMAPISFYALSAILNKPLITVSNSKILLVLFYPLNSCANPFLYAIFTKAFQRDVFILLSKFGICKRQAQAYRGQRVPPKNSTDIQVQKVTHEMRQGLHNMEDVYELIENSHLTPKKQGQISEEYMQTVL

A short description of assay [7]: qHTS assay to identify small molecule agonists of the estrogen receptor alpha (ER-alpha) signaling pathway in the presence of an antagonist - cell viability counter screen (AID 1259386; active = well fitted curve in the direction sought with a large enough effect in the repeat runs; an effect the other way counts as inactive or inconclusive;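 also: cells exposed to compounds for 22 h at 37 °C before the viability read; nearly all actives have a fitted effect of over 30% in size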; also: potency is read from the fitted curve at half-maximal effect). Put shortly:
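Steps: 5-day stripped-FBS culture; seed and incubate 24hr; add ICI-182,780 (10.0nM final); pin 15-point compound titration; incubate 22hr at 37C; add CellTiter-Fluor at 21hr; read fluorescence.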

Assay [8] has as its target Progesterone receptor (Homo sapiens) (UniProt P06401). Briefly: qHTS assay to identify small molecule agonists of the progesterone receptor (PR) signaling pathway (AID 1346784). Also: nearly all actives have a fitted effect of over 30% in size. Summed up: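 Seed PR-UAS-bla HEK 293T cells (2% charcoal-stripped FBS), incubate 6 hr at 37C; add compounds in DMSO, 16 hr at 37C; add LiveBLAzer B/G substrate, 2 hr RT; read fluorescence intensity.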

The nature of assay [9]: qHTS assay to identify small molecule agonists of the progesterone receptor (PR) signaling pathway - cell viability counter screen (AID 1346799). Also: nearly all actives have a fitted effect of over 45% in size. Also: potency is read from the fitted curve at half-maximal effect. Put shortly:
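Using the same plates as the PR reporter screen, HEK293T PR-UAS-bla cells received compounds for 16 hr at 37C and were then lysed with CellTiter-Glo; luminescence was read 30 min later at room temperature.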

A short description of assay [10]: qHTS assay to identify small molecule antagonists of the TGF-beta/Smad signaling pathway - cell viability counter screen (AID 1346824; active = well fitted curve in the direction sought with a large enough effect in the repeat runs; an effect the other way counts as inactive or inconclusive; also: nearly all actives have a fitted effect of over 50% in size). Put shortly:
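Cytotoxicity counter-screen run in the same wells as the beta-lactamase Smad reporter read: CellTiter-Glo luminescence after 30 min at room temperature. HEK 293T SBE-bla cells had 5 hr compound exposure at 37 C with TGF-beta1 (0.25 ng/mL stock).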

A short description of assay [11]: qHTS assay to identify small molecule agonists of the TGF-beta/Smad signaling pathway - cell viability counter screen (AID 1346829; active = well fitted curve in the direction sought with a large enough effect in the repeat runs; an effect the other way counts as inactive or inconclusive; also: top concentration of the series differs between compounds; nearly all actives have a fitted effect of over 45% in size). Summed up: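 After overnight seating at 37 C and 5% CO2, reporter cells got compounds for 5 hr and FRET substrate for 2 hr; cell viability then came from CellTiter-Glo luminescence.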
A short description of assay [12]: qHTS assay to identify small molecule agonists of the TGF-beta/Smad signaling pathway (AID 1346859; active = well fitted activation curve with a large enough effect in the signal ratio in the repeat runs, not every such curve was filed as active; the % refers to the signal ratio; also: series mostly up to about 77 µM). Summed up:
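Beta-lactamase reporter activity downstream of Smad binding elements was measured in stably transfected HEK 293T cells; compounds were incubated for 5 hr, substrate for 2 hr at room temperature.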

Assay [13] addresses Thyrotropin-releasing hormone receptor (Homo sapiens) (UniProt P34981). The assay can be described thus: qHTS assay to identify small molecule antagonists of the thyrotropin-releasing hormone receptor (TRHR) signaling pathway (AID 1346877; active = well fitted inhibition curve with a large enough effect in the repeat runs, not every such curve was filed as active; also: series mostly up to about 51 µM). Summed up:
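Human TRHR in HEK293 cells; inhibition of the intracellular calcium rise triggered by 1 nM TRH was followed by fluorescence over 3 min. Compounds were run at 15 concentrations, three replicates each.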

For assay [14] the target is unchanged. Briefly: qHTS assay to identify small molecule agonists of the thyrotropin-releasing hormone receptor (TRHR) signaling pathway (AID 1346891).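 Also: HEK293 cells expressing TRHR with calcium dye readout; series mostly up to about 58 µM.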 Put shortly:
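Overnight-plated (18 h, 37 °C, 5% CO2) TRHR-Hek293 cells; 2 h calcium dye at 37 °C; compound in DMSO; 3-min kinetic fluorescence read.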

A short description of assay [15]: qHTS assay to identify small molecule agonists of the estrogen receptor beta (ER-beta) signaling pathway - cell viability counter screen (AID 1259380; active = well fitted curve in the direction sought with a large enough effect in the repeat runs; an effect the other way counts as inactive or inconclusive; also: nearly all actives have a fitted effect of over 30% in size; also: potency is read from the fitted curve at half-maximal effect). Summed up: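 In this qHTS counter screen, HEK293T cells carrying an ER-beta/UAS beta-lactamase reporter, grown in 2% charcoal-stripped FBS, received compound for 16 hr; ATP-based CellTiter-Glo luminescence was then read after 30 min at room temperature.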

Assay [16] concerns the target Progesterone receptor (Homo sapiens) (UniProt P06401). Briefly: qHTS assay to identify small molecule antagonists of the progesterone receptor (PR) signaling pathway (AID 1346795; active = well fitted inhibition curve with a large enough effect in the signal ratio in the repeat runs, not every such curve was filed as active; the % refers to the signal ratio). Put shortly:
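Screening used a GripTite HEK293T line with PR-responsive UAS-beta-lactamase. Cells were challenged with compound in the presence of 1 nM R5020 final for 16 hr at 37C; B/G FRET substrate, 2 hr room temperature, fluorescence.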

Assay [17] in a line: qHTS assay to identify small molecule antagonists of the progesterone receptor (PR) signaling pathway - cell viability counter screen (AID 1346798; active = well fitted curve in the direction sought with a large enough effect in the repeat runs; an effect the other way counts as inactive or inconclusive; also: nearly all actives have a fitted effect of over 50% in size; also: potency is read from the fitted curve at half-maximal effect). Put shortly: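 Measures cytotoxicity in parallel with the PR antagonist reporter read: HEK293T PR-UAS-bla cells get compound and R5020 for 16 hr, and remaining viable cells are quantified by CellTiter-Glo luminescence.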
Assay [18] addresses Estrogen receptor beta (Homo sapiens) (UniProt Q92731). The assay can be described thus: qHTS assay to identify small molecule agonists of the estrogen receptor beta (ER-beta) signaling pathway (AID 1259377; active = well fitted activation curve with a large enough effect in the signal ratio in the repeat runs, not every such curve was filed as active; the % refers to the signal ratio). Summed up:
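Screening used GripTite ER-beta-UAS-bla cells held in 2% charcoal-stripped FBS medium. After overnight (16 hr) compound incubation at 37C, beta-lactamase activity was detected with a FRET substrate by fluorescence.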

In assay [19] the target is Androgen receptor (Homo sapiens) (UniProt P10275). The assay can be described thus: qHTS assay to identify small molecule agonists of the androgen receptor (AR) signaling pathway in the presence of an antagonist (AID 1259381). Also: nearly all actives have a fitted effect of over 15% in size. Summed up:
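AR antagonist background: nilutamide 3.0uM final. Cell line: MDA-kb2, MMTV-driven luciferase, responsive to both AR and GR. Exposure 16hr, 37C, no CO2; ONE-Glo luminescence.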

Sequence of Estrogen receptor (Homo sapiens) (P03372 whole entry, looked up): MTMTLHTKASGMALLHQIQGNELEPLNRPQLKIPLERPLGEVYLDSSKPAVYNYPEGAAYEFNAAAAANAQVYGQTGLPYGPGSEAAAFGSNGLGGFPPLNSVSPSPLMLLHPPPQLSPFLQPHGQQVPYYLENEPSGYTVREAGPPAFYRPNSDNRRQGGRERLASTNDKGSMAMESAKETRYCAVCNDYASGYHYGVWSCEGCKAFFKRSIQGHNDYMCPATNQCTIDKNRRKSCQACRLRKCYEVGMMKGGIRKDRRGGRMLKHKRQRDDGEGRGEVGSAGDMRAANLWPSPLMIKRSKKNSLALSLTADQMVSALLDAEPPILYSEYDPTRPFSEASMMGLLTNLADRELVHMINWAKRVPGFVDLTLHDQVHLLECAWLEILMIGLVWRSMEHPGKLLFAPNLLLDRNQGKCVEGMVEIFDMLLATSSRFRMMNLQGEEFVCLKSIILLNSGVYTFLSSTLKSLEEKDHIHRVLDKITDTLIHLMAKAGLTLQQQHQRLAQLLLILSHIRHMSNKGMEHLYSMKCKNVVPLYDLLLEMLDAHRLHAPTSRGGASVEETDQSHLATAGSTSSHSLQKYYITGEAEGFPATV
Sequence of Thyrotropin-releasing hormone receptor (Homo sapiens) (P34981 whole entry, looked up): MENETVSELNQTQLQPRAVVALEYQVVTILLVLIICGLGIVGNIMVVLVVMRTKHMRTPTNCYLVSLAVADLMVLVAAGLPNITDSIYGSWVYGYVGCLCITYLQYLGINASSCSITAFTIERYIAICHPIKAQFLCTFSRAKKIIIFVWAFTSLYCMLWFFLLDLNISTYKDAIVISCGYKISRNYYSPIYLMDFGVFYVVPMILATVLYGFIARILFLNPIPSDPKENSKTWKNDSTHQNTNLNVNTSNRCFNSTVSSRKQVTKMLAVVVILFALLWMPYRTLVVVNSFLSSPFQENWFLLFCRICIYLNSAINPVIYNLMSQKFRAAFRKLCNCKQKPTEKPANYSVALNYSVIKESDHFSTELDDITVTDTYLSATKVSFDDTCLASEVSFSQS
Sequence of Progesterone receptor (Homo sapiens) (P06401 whole entry, looked up): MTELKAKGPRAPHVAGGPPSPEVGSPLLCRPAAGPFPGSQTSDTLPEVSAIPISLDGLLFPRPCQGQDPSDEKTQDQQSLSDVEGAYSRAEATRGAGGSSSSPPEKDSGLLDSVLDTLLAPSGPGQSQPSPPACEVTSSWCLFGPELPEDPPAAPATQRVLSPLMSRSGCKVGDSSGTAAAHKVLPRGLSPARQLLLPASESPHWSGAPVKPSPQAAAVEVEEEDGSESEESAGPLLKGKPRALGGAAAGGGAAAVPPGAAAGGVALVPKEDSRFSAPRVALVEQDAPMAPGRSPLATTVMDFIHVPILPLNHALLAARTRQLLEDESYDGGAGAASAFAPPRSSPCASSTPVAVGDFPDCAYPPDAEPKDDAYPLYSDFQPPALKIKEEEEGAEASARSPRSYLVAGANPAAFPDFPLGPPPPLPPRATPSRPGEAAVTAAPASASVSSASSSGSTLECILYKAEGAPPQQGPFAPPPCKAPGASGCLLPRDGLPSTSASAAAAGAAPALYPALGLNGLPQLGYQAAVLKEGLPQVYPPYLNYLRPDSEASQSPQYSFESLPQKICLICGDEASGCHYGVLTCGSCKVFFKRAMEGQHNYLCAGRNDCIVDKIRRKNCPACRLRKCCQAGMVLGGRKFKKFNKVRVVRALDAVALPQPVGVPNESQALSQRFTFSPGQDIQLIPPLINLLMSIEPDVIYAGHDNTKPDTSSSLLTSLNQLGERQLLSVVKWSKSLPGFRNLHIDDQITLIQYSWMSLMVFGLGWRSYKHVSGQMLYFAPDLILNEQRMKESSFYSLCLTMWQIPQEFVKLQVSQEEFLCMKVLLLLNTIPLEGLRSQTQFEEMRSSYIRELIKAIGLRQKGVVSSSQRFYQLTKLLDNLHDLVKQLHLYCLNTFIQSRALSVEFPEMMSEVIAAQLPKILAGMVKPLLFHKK
Sequence of Androgen receptor (Homo sapiens) (P10275 whole entry, looked up): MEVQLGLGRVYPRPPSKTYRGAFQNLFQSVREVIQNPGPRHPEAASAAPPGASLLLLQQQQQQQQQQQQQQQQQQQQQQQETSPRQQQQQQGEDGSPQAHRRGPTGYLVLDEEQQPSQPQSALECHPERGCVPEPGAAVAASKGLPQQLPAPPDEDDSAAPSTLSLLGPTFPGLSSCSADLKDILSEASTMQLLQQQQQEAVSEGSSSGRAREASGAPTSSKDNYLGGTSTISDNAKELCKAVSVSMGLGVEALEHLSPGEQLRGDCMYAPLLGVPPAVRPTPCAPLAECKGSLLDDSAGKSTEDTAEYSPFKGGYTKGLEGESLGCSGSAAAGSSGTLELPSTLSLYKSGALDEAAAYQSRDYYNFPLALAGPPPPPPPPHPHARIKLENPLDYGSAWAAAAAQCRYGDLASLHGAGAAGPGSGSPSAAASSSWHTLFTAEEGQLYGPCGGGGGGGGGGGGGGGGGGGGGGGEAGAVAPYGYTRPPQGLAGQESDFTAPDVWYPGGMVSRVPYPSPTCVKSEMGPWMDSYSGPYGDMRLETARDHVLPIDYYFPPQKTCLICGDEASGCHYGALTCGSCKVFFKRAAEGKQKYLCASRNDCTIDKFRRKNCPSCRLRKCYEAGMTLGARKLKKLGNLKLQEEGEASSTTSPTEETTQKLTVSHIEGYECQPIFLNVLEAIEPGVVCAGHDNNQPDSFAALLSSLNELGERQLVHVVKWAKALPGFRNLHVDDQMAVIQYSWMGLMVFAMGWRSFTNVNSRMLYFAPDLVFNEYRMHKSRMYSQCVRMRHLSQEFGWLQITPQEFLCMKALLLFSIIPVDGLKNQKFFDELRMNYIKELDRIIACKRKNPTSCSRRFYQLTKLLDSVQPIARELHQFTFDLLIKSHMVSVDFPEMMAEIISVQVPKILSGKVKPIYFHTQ
Sequence of Estrogen receptor beta (Homo sapiens) (Q92731 whole entry, looked up): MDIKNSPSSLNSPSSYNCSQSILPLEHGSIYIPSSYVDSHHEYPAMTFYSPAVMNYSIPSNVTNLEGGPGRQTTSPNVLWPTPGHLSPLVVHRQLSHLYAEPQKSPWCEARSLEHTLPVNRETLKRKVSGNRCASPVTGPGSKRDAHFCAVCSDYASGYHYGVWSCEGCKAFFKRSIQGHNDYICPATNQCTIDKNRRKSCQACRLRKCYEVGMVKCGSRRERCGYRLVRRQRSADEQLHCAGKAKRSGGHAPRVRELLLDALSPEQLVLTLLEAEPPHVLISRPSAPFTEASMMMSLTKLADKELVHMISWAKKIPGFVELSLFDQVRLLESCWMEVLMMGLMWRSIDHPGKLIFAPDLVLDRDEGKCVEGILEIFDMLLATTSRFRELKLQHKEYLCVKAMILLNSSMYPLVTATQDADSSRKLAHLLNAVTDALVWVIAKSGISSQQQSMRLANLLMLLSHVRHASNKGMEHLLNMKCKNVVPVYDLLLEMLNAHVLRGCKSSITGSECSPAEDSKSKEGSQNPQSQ

In the case of `N#Cc1cc2ccccc2c2ccccc12`, the Potency result in assay [1], in assay [2], in assay [3], in assay [4], in assay [5] and in assay [6] was “inactive” in each case. The Potency result in [7], in assay [9], in assay [10], in [11] and in assay [14] was “inactive” each time. Further, the molecule was classed as inactive in assay [8], in [12] and in assay [13].
`Cc1cccc(Oc2ccccc2)c1`: the Potency entry in [1], in [4], in assay [5], in assay [6], in assay [7] and in assay [16] was “inactive” each time. Moreover, the Potency result in [10], in assay [11] and in assay [14] was “inactive” each time. In addition, the figures for the Potency in assay [15] and in [17] were 9.44 µM (active) and 21.1 µM (active), respectively. In addition, the outcome in assay [8], in assay [12] and in [13] was inactive.
On to `CC(=O)/C(C)=C/C1C(C)=CCCC1(C)C` (centres undefined), for which the Potency result in assay [1], in assay [2], in assay [3], in assay [4], in [5] and in assay [6] was “inactive” in each case. In addition, the Potency entry in [7], in [16], in assay [17], in assay [10], in [11] and in assay [14] was “inactive” each time. Moreover, the outcome in assay [8], in assay [12] and in assay [13] was inactive.
For the molecule `Cl/C(=C\n1cncn1)c1ccc(Cl)cc1Cl`, the Potency entry in [1], in [2], in assay [15], in [3], in [5] and in assay [6] was “inactive” in each case. Moreover, the Potency result in [7], in [10], in assay [11] and in assay [14] was “inactive” each time. The call in [8], in assay [12] and in assay [13] was inactive.
For `COc1ccc2[nH]c(S(=O)Cc3ncc(C)c(OC)c3C)nc2n1` (centres undefined), the Potency entry in assay [1], in [15], in assay [3], in [4], in assay [7] and in assay [16] was “inactive” each time. The Potency result in [10], in assay [11] and in [14] was “inactive” each time. The result in assay [8], in [12] and in [13] was inactive.
Regarding `NC1CCN(c2nc3c(cc2F)c(=O)c(C(=O)O)cn3-c2ccc(F)cc2F)C1` (centres undefined), the Potency result in assay [1], in [15], in assay [4], in [5], in assay [6] and in assay [7] was “inactive” in each case. Further, the Potency result in assay [17], in [10], in assay [11] and in assay [14] was “inactive” in each case. Besides, the molecule was called inactive in [12] and in assay [13].
Regarding `O=C1c2cccc(O)c2C(=O)c2c(O)cc(CO)cc21`, the Potency result in [1], in assay [3], in assay [4], in [5], in assay [6] and in assay [16] was “inactive” in each case. The Potency entry in assay [17], in [9], in assay [10], in assay [11] and in assay [14] was “inactive” throughout. Also, the molecule was classed as inactive in assay [8] and in [12].
With `C[C@@H](C1=C(CCN(C)C)Cc2ccccc21)c1ccccn1`, the Potency result in [2], in assay [3], in assay [5], in [6], in assay [7] and in assay [16] was “inactive” in each case. For the same molecule, the Potency entry in [9], in [10] and in [11] was “inactive” throughout. For the same molecule, the call in [8] and in assay [12] was inactive.
With `CCCCOc1ccc(CC(=O)NO)cc1`, the Potency result in assay [18], in assay [2], in assay [5], in [6], in assay [10] and in assay [11] was “inactive” each time. In [15], the Potency was 9.44 µM (active). The outcome in [8] and in assay [12] was inactive.
For the molecule `CC(C)=CCCC(C)CC=O` (centres undefined), the Potency entry in assay [1], in assay [3], in [5], in assay [6], in assay [7] and in [17] was “inactive” each time. For the same molecule, the Potency result in [9] and in assay [11] was “inactive” each time. Further, the outcome in [8] and in assay [12] was inactive.
`NCCCOCCOCCOCCCN`: the Potency in assay [15] is 15.4 µM (active); in assay [17], 9.69 µM (active); in [9], 8.63 µM (active). Besides, the Potency result in [4], in [5], in assay [6], in [7], in [10] and in [11] was “inactive” each time. In addition, in assay [14], the Potency result is “inactive”. The outcome in assay [8], in assay [12] and in [13] was inactive.
As to `NC(N)=N/N=C/c1c(Cl)cccc1Cl`, the Potency in assay [15] is 29.8 µM (active); in [7] it was 15 µM (active). For the same molecule, the Potency result in [19], in [4], in assay [5], in assay [6], in [16] and in assay [10] was “inactive” in each case. In addition, the Potency entry in [11] and in assay [14] was “inactive” in each case. In addition, the molecule was called inactive in [8], in [12] and in [13].
